High-throughput results deposited in PubChem by Sanford-Burnham Center for Chemical Genomics.
An excerpt weighted towards active compounds, which were near 2.2% of everything screened.
KKLEB tox: cytotoxicity in KKLEB CF airway cells, primary screen, cytotoxicity control for CF NF-kB inhibitor project, cell-based, uHTS, fluorescence assay plates | KKLEB CF airway cells viability, ATPlite luminescence, overnight; active compounds read low; cells stimulated with P. aeruginosa culture filtrate | activity change (cytotoxicity), % at 5 µM | hit rate 0.36% among 360,000 | AID 602141, 2011;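 active = corrected activity change at or below -50% at 5 µM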
C8 TRAIL sens: viability loss with TRAIL in NB7+C8 cells, primary screen, TRAIL sensitizer project, cell-based, ATPlite luminescence; inhibition (viability loss, TRAIL sensitization), % at 10 µM; hit rate 1% among 360,000; AID 624354, 2012;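 active = compounds causing at least 50% loss of cell viability in the single-dose screen, relative to plate controls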
iPSC survival up: enhancers of single-cell hiPSC survival, primary screen, ATPlite luminescence | survival enhancement, % at 20 µM | 100% = ROCK inhibitor wells, 0% = DMSO | hit rate 0.044% among 360,000; in the data active = survival enhancement above about 18%;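 also: cells exposed to compounds for 16 hours before the ATP read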
PPC-1+TRAIL kill: compounds killing PPC-1 cancer cells with TRAIL present, primary screen, TRAIL potentiator project, ATPLite luminescence, uHTS; PPC-1 cells + TRAIL, ATPLite viability luminescence; cell killing (% activity), % at 4 µM or 5 µM; hit rate 0.41% among 220,000;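 active = cell killing above 50% in the first pass at 4 µM, then a duplicate retest at 5 µM averaging 50% or more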;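 also: plate controls were cells with TRAIL plus DMSO for no effect and medium-only wells lacking cells for full effect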
CF NFkB block: inhibitors of PAF-induced NF-kB signaling, primary screen, cell-based, GFP fluorescence, uHTS; hit rate 0.86% among 360,000; KKLEB NF-kB-GFP reporter, GFP fluorescence overnight; inhibition, % at 5 µM; AID 588850, 2011;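 active = at least 50% inhibition at 5 µM, scaled per plate between neutral and stimulator controls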;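 also: PAF is a Pseudomonas aeruginosa culture filtrate used as stimulus; plate controls were PAF-stimulated DMSO wells for no effect and unstimulated DMSO wells for full effect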
HIF-2a block: HIF-2a reporter inhibitors, primary screen, luminescence, 786-0 RCC cells; 786-0 RCC cells HIF-2a reporter, luciferase luminescence, overnight; inhibition, % at 18.8 µM; hit rate 0.72% among 360,000;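 active = inhibition of the luminescence signal of 40% or more relative to plate controls, in a single-dose primary screen at 18.75 µM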
Mdm2 MdmX conf: retested Mdm2-MdmX interaction blockers, confirmation, cell-based, luminescence, single concentration, set 2; shares compounds with HIF-2a block; SaOS-2 split-luciferase Mdm2/MdmX complementation; inhibition, % at 8 µM; hit rate 99% among 740; AID 504601, 2011;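 active = mean inhibition of the luminescence signal across two replicates at or above 26 percent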
Target sequence (O15151 whole entry, looked up): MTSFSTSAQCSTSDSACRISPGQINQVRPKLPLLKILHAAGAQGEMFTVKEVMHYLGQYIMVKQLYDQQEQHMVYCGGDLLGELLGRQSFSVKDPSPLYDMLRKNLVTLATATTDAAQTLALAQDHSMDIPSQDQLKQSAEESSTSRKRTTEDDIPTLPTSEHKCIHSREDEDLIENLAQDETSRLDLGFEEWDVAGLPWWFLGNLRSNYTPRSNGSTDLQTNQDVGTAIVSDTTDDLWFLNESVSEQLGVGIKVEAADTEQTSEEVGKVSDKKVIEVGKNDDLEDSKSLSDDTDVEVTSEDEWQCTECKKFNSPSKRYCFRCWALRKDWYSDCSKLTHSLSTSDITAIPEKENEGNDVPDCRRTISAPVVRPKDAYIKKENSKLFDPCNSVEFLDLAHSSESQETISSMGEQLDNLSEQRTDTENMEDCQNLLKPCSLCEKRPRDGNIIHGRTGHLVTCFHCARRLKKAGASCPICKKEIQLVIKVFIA
Target sequence (Q00987 whole entry, looked up): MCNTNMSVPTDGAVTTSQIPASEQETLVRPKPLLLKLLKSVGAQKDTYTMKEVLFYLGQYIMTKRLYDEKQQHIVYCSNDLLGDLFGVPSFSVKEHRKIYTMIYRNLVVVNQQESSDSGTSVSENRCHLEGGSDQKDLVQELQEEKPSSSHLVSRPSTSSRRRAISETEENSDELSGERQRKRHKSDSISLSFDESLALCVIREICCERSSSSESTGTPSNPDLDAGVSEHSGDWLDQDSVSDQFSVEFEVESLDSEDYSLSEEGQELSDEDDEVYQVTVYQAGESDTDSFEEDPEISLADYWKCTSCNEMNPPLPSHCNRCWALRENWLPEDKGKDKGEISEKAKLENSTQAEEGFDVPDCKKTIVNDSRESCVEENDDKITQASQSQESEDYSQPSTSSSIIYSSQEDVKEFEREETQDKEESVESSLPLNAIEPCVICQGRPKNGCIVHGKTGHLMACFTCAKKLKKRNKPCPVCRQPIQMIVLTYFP
HIF-2a inh conf: HIF-2a reporter inhibitor retest, confirmation, luminescence, 786-0 RCC cells; shares compounds with HIF-2a block; HIF-2a luciferase reporter luminescence, overnight; inhibition, % at 18.8 µM; hit rate 56% among 1,800;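 active = mean inhibition across four replicates of at least 40 percent at the single tested concentration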
HIF-1a counter: HIF-1a luciferase reporter signal reduction – MiaPaCa-2 cells, single concentration, counter-screen for HIF-2a inhibitor project, confirmation; AID 651589, 2012; shares compounds with HIF-2a block; hit rate 72% among 1,800; inhibition, % at 18.8 µM; MiaPaCa-2 HIF-1a luciferase reporter, desferoxamine, overnight;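 active = mean inhibition of the reporter signal across four replicates at the single tested dose of 50% or more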
Starred values were filed as active, the others as inactive; . = not tested or not shown.

SMILES | KKLEB tox | C8 TRAIL sens | iPSC survival up | PPC-1+TRAIL kill | CF NFkB block | HIF-2a block | HIF-2a inh conf | HIF-1a counter | others
Clc1ccc2nnnc(-c3ccccc3)c2c1 | 2.0 | 4.4 | -0.6 | 20.7 | 6.7 | 83.0* | 71.2* | 103.2*
Cc1cc(C)n(CCC(=O)N/N=C/c2c(O)ccc3ccccc23)n1 | 0.5 | 23.3 | -0.5 | 46.9 | -7.0 | 22.3 | . | . | Mdm2 MdmX conf=88.5*
COc1ccc(-c2oc3c(OC)c(OC)c(OC)c(O)c3c(=O)c2OC)cc1OC | -4.8 | 25.7 | -1.2 | 14.7 | -9.1 | -4.9 | . | . | Mdm2 MdmX conf=74.0*
COc1cccc(-c2nnc(SCC(=O)NC3CCS(=O)(=O)C3)n2C)c1 (configuration not stated) | 18.8 | 3.3 | -0.4 | . | 4.2 | 4.3 | . | .
O=C1c2ccccc2C(=O)N1C1CCCCC1 | -4.3 | -6.5 | -0.7 | . | 5.5 | 5.0 | . | .
COc1ccccc1CCNC(=O)C1CCN(c2nnc(C)c3c(C)n(-c4ccc(C)cc4)nc23)CC1 | -35.3 | 6.8 | -0.5 | . | -20.2 | 40.1* | 26.6 | 82.5*
CCOC(=O)[C@]12CCCC=C1N(CCC1=CCCCC1)C(=O)[C@H](CC(=O)NCc1cccc(C(F)(F)F)c1)C2 | . | 9.3 | . | . | . | 0.9 | . | .
COc1cc(/C=N/O)ccc1OCc1ccc(C(=O)O)cc1 | -11.4 | 71.5* | -3.3 | 45.0 | 6.4 | 89.1* | 90.4* | -73.9
CC(/C=C/c1ccccc1)=N/NC(=O)CCC(=O)Nc1ccccc1C | 8.6 | 1.5 | 0.2 | 18.1 | -4.4 | 5.7 | . | .
O=C(NCc1ccco1)c1ccc2nc([C@@H]3O[C@H](CO)[C@H](O)[C@H](O)[C@H]3O)[nH]c2c1 | -2.8 | 2.2 | -0.8 | . | 6.0 | -7.6 | . | .
O=C(NC1CC(=O)N(c2ccc(Cl)cc2)C1)N1CCN(C(=O)c2ccco2)CC1 (configuration not stated) | 9.5 | 5.7 | 0.2 | . | -6.8 | 14.9 | . | .
COCCNC(=O)[C@H](CSCc1ccccc1)N1Cc2ccccc2C1=O | -3.3 | 14.5 | 0.4 | 22.2 | 3.0 | 48.1* | 14.2 | -6.1
CC(C)(C)c1cc(/C=N/O)cc(C(C)(C)C)c1O | 1.4 | 0.6 | -0.3 | 26.6 | 37.7 | 42.8* | 25.7 | 48.9
C[C@H](NC(=O)c1nc[nH]c1C(=O)N1CCN(C(=O)OC(C)(C)C)CC1)C(=O)OC(C)(C)C | 6.4 | -1.7 | -2.2 | . | -9.2 | -4.9 | . | .
CCC(=O)Nc1cccc(C(=O)/C=C/c2cc(Br)ccc2OC)c1 | 5.8 | -29.8 | -2.4 | 4.3 | 12.3 | 83.8* | 84.2* | 105.7* | Mdm2 MdmX conf=102.7*
CCOC(=O)c1c(C)[nH]c(C(=O)OCC(=O)Nc2ccc(Cl)cn2)c1C | 3.6 | -6.0 | -1.8 | . | -4.3 | 4.7 | . | .
Nc1nc(SCc2ccccc2)c2ncn(C3OC(CO)C(O)C3O)c2n1 (configuration not stated) | -15.8 | 3.5 | 1.7 | . | -5.4 | -25.3 | . | .
O=C(c1ccco1)N1CCN(C(=O)c2cnn(-c3ccc(Cl)cc3)c2C2CCNCC2)CC1 | -2.1 | 1.0 | -0.4 | . | 6.9 | 5.3 | . | .
CC(C)n1c(/C=C/[C@@H](O)C[C@@H](O)CC(=O)O)c(-c2ccc(F)cc2)c2ccccc21 | -3.0 | 12.2 | -1.3 | . | 45.5 | 39.0* | 20.1 | -38.7
COc1ccc(C(=O)N/N=C\c2coc3ccc(Cl)cc3c2=O)cc1 | -10.6 | -14.3 | 0.4 | . | 43.7 | 29.7 | . | .
CCCCCCCCCCCCCCCC[N+](C)(C)CC | 18.6 | 92.5* | -3.5 | . | 82.6* | 58.9* | 46.3* | 97.9*
CC(C)C[C@H](NC(=O)c1nc[nH]c1C(=O)N1CCN(C(=O)OC(C)(C)C)CC1)C(=O)OC(C)(C)C | -10.0 | 23.8 | 9.6 | 2.9 | 18.6 | -10.9 | . | . | Mdm2 MdmX conf=99.2*
CCOC(=O)c1sc(NC(=O)c2cc(-c3ccc(C)cc3)nc3ccccc23)c(C#N)c1C | -61.6* | 46.6 | -1.7 | 19.1 | 49.9 | -7.9 | . | . | Mdm2 MdmX conf=97.2*
COc1ccc(C(=O)O/N=C(\N)Cc2ccc(Cl)cc2)cc1OC | -13.6 | 94.2* | -2.9 | 5.8 | 11.9 | 61.9* | 4.5 | -68.5
CCOC(=O)CNC(=O)CSc1nc(C)cc(C)c1C#N | 4.1 | 20.7 | 12.4 | 17.5 | 2.9 | -6.2 | . | .
SMILES | KKLEB tox | C8 TRAIL sens | iPSC survival up | PPC-1+TRAIL kill | CF NFkB block | HIF-2a block | HIF-2a inh conf | HIF-1a counter | others
Cc1nn(Cc2ccc(C(=O)Nc3nc4c(C)cccc4s3)o2)c(C)c1Br | 11.5 | 1.0 | 8.4 | 29.9 | -3.7 | 13.2 | . | .
CCCCOc1ccc(C(=O)C(CN2CCOCC2)c2ccccc2)cc1 (configuration not stated) | -37.7 | -2.2 | -3.6 | 23.9 | -18.1 | 86.9* | 25.4 | 104.8*
O=C(Nc1ccc(N2CCN(C(=O)c3cccs3)CC2)cc1)c1ccc([N+](=O)[O-])o1 | -55.5* | 93.8* | -0.4 | . | 107.1* | 98.4* | 98.7* | 104.4*
COc1cccc(-c2cc(C(=O)NN3CCOCC3)c3ccccc3n2)c1 | 7.3 | -1.9 | -1.1 | -13.8 | 0.7 | 13.0 | . | .
Oc1ccc2ccccc2c1/C=N/Nc1nnc(-c2ncc[nH]2)c2ccccc12 | -5.5 | 21.5 | -0.8 | -4.0 | 7.4 | -31.6 | . | . | Mdm2 MdmX conf=91.7*
COc1cc(-c2ccc3oc(-c4ccsc4)cc3c2)cc(OC)c1OC | 7.5 | 17.5 | 1.7 | . | 12.8 | 0.0 | . | .
COc1ccc(NC(=O)c2cc(CC(C)C)nc3ccccc23)cc1 | 1.5 | -4.6 | -0.4 | . | 5.1 | 12.3 | . | . | Mdm2 MdmX conf=98.0*
CCOC(=O)c1cc2sccc2n1CC(=O)Nc1ccc(OC)cc1 | 0.2 | -6.3 | -3.2 | -12.4 | 9.7 | 22.2 | . | .
COc1ccc(Cn2c(SCc3ccc(C)cc3)nc3cc(OC)c(OC)cc3c2=N)cc1Cl | -93.9* | 93.3* | -4.8 | 25.3 | 95.7* | 91.4* | 60.3* | 104.8* | Mdm2 MdmX conf=102.7*
COc1cccc(-n2c(=O)c3cc(OC)c(OC)cc3n(CC(=O)Nc3cc(C)[nH]n3)c2=O)c1 | 6.5 | -13.2 | -0.4 | -3.0 | 2.2 | 12.6 | . | .
Nc1cc2ccncc2c2ccccc12 | -6.0 | 2.9 | -0.3 | -24.0 | 65.0* | 23.0 | . | . | Mdm2 MdmX conf=90.2*
